Assay results: ChEMBL document CHEMBL4513149, “CO-ADD screening of MMV (CH) - MMV compounds” (2021)
Entries with a potency or affinity are not part of this list.

Key:
[1] = system: Staphylococcus aureus; conditions: Concentration 20 uM; ASSAY_TEST Inhibition of Bacterial Growth; detection method Absorption (OD600); MEDIA CAMHB; plate type 384well; NBS; CORNING #3640; time 18 hr
[2] = system: Escherichia coli; conditions: Concentration 20 uM; ASSAY_TEST Inhibition of Bacterial Growth; detection method Absorption (OD600); MEDIA CAMHB; plate type 384well; NBS; CORNING #3640; time 18 hr

| SMILES | Inhibition [1] | Inhibition [2] |
| --- | --- | --- |
| CC(Oc1ccccc1)C(=O)Nc1nc(-c2ccccn2)cs1 (stereo not drawn) | 40.18% | -10.82% |
| COc1cccc2c(C)nc(N=C(N)N)nc12.O=C(O)C(F)(F)F.O=C(O)C(F)(F)F | 15.44% | 7.95% |
| CC(C)(C)c1cnc(NC(=O)c2ccccc2O)s1 | 23.8% | 4.86% |
| Cc1ccc(NC(=O)CC2COc3ccccc3O2)cc1Cl (stereo not drawn) | 15.28% | 6.03% |
| COc1ccc(Cn2cnc3c(-c4ccco4)nc(Cl)nc32)cc1 | 20.69% | 10.18% |
| Cl.O=C(Nc1ccc(N2CCNCC2)nc1)c1oc(-c2ccccc2)nc1C(F)(F)F | 15.48% | 0.64% |
| COC(=O)c1c(NC(=O)c2c(F)c(F)c(F)c(F)c2F)sc2c1CCCCC2 | 13.36% | 6.57% |
| FC(F)(F)c1nnc2ccc(Cl)nn12 | 14.72% | 1.56% |
| Cc1ccc2nc(C)c(-c3ccn(Cc4ccccc4)n3)n2c1 | 13.47% | 10.25% |
| OC[C@H]1O[C@@H](n2c3ccc(Cl)cc3c3c(-c4cc5ccccc5o4)ncnc32)C(O)[C@H]1O (stereo partly drawn) | 9.2% | 8.79% |
| O=C(NCCc1c[nH]c2ccccc12)c1cc2ccccc2oc1=O | 13.99% | 9.41% |
| CCCc1ccc(S(=O)(=O)Nc2ccc(CN3CCN(CC4CC4)CC3)cc2)cc1 | 18.92% | 6.87% |
| CCCCc1ccc(NC(=O)Nc2ccc(O[C@H]3CCCC[C@@H]3N(C)c3ccccc3)c(F)c2)cc1 | 12.12% | 9.29% |
| Cc1ccc2[nH]c3c(NCCN(C)C)ncnc3c2c1 | 20.13% | 7.48% |
